# In the supplement of paper PMC10037445:
# In all, about 2,900 compounds were measured (“NF-kB SEAP reporter activity, fold change vs agonist alone”: median about 0.99, highest 2% from about 2.6 on). For the sample, the highest values were picked, then their nearest neighbours and some compounds at random.
# How the values were obtained:
# RAW-Dual [1] = experiment: NF-kB SEAP reporter activity, fold change vs agonist alone; higher = enhanced NF-kB activity; details: cytotoxicity flag (confluency mask): not cytotoxic
# Procedure, shortened: (§1)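 Reporter activity is given as fold change relative to agonist-alone wells. To measure it, 50 nL of library stock was pin-tooled onto RAW-Dual macrophages (50,000 cells/well, DMEM, 384-well plates), a PRR agonist followed 1 h later, and cells stayed at 37 °C, 5% CO2. Twenty hours on, supernatant was assayed for IRF (QuantiLuc luminescence) and NF-κB (QuantiBlue, 620 nm absorbance), and wells under 70% of agonist-control IncuCyte confluency in both mask sets were marked cytotoxic.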
# RAW-Dual [2] = experiment: NF-kB SEAP reporter activity, fold change vs agonist alone; cytotoxicity flag (confluency mask): not cytotoxic; higher = enhanced NF-kB activity
# Procedure, shortened: as §1
# [3] = library stock concentration (final ~1000-fold dilution): 10 mM, agonist: Imiquimod (TLR7) […]
# [4] = library stock concentration (final ~1000-fold dilution): 10 mM, agonist: MPLA (TLR4) […]
# [5] = agonist: ODN 1826 (TLR9) 0.5 ug/mL
# [6] = agonist: Pam2CSK4 (TLR2/6) 0.1 ug/mL
# [7] = agonist: Pam3CSK4 (TLR2/1) 0.1 ug/mL
structure (smiles),measurement,setting,value
Cn1cc(C2=C(c3ccc(Cl)cc3Cl)C(=O)NC2=O)c2ccccc21,NF-kB SEAP reporter activity,RAW-Dual [1]; [3],1.58
same,NF-kB SEAP reporter activity,RAW-Dual [1]; [4],1.99
COc1cc2c3cc1Oc1c(OC)c(OC)cc4c1C(Cc1ccc(O)c(c1)Oc1ccc(cc1)CC3N(C)CC2)N(C)CC4.Cl.Cl (centres undefined) (library stock concentration (final ~1000-fold dilution): 10 mM),NF-kB SEAP reporter activity,RAW-Dual [2]; agonist: LPS (TLR4) 0.1 ug/mL,1.44
same,NF-kB SEAP reporter activity,RAW-Dual [2]; [5],0.2
same,NF-kB SEAP reporter activity,RAW-Dual [2]; [6],1.08
same,NF-kB SEAP reporter activity,RAW-Dual [2]; [7],1.19
COc1cc2c3cc1Oc1c(OC)c(OC)cc4c1C(Cc1ccc(O)c(c1)Oc1ccc(cc1)CC3N(C)CC2)N(C)CC4.Cl.Cl (centres undefined),NF-kB SEAP reporter activity,RAW-Dual [1]; [3],0.379
same,NF-kB SEAP reporter activity,RAW-Dual [1]; [4],1.37
CC1(C)SC2C(NC(=O)C(N)c3ccccc3)C(=O)N2C1C(=O)OCOC(=O)C1N2C(=O)CC2S(=O)(=O)C1(C)C (centres undefined) (library stock concentration (final ~1000-fold dilution): 10 mM),NF-kB SEAP reporter activity,RAW-Dual [2]; agonist: LPS (TLR4) 0.1 ug/mL,1.06
same,NF-kB SEAP reporter activity,RAW-Dual [2]; [5],0.886
same,NF-kB SEAP reporter activity,RAW-Dual [2]; [6],1.16
same,NF-kB SEAP reporter activity,RAW-Dual [2]; [7],0.993
CC1(C)SC2C(NC(=O)C(N)c3ccccc3)C(=O)N2C1C(=O)OCOC(=O)C1N2C(=O)CC2S(=O)(=O)C1(C)C (centres undefined),NF-kB SEAP reporter activity,RAW-Dual [1]; [4],1.07
Cc1nc(-c2cn3c(n2)-c2ccc(-c4cnn(C(C)(C)C(N)=O)c4)cc2OCC3)n(C(C)C)n1 (library stock concentration (final ~1000-fold dilution): 10 mM),NF-kB SEAP reporter activity,RAW-Dual [2]; agonist: LPS (TLR4) 0.1 ug/mL,2.74
same,NF-kB SEAP reporter activity,RAW-Dual [2]; [5],1.31
same,NF-kB SEAP reporter activity,RAW-Dual [2]; [6],0.996
same,NF-kB SEAP reporter activity,RAW-Dual [2]; [7],1.15
CC(Oc1ccc2c(c1)OCCn1cc(-c3ncnn3C(C)C)nc1-2)C(N)=O (centres undefined),NF-kB SEAP reporter activity,RAW-Dual [1]; [3],0.585
same,NF-kB SEAP reporter activity,RAW-Dual [1]; [4],1.4
Cc1nc(-c2cn3c(n2)-c2ccc(-c4cnn(C(C)(C)C(N)=O)c4)cc2OCC3)n(C(C)C)n1,NF-kB SEAP reporter activity,RAW-Dual [1]; [3],0.619
same,NF-kB SEAP reporter activity,RAW-Dual [1]; [4],1.84
CC(Oc1ccc2c(c1)OCCn1cc(-c3ncnn3C(C)C)nc1-2)C(N)=O (centres undefined) (library stock concentration (final ~1000-fold dilution): 10 mM),NF-kB SEAP reporter activity,RAW-Dual [2]; agonist: LPS (TLR4) 0.1 ug/mL,2.07
same,NF-kB SEAP reporter activity,RAW-Dual [2]; [5],1.1
same,NF-kB SEAP reporter activity,RAW-Dual [2]; [6],0.894
same,NF-kB SEAP reporter activity,RAW-Dual [2]; [7],1.41
OCC1OC(c2ccc(F)c(Cc3cc4ccccc4s3)c2)C(O)C(O)C1O (centres undefined),NF-kB SEAP reporter activity,RAW-Dual [1]; [3],1.06
same,NF-kB SEAP reporter activity,RAW-Dual [1]; [4],1.04
OCC1OC(c2ccc(F)c(Cc3cc4ccccc4s3)c2)C(O)C(O)C1O (centres undefined) (library stock concentration (final ~1000-fold dilution): 10 mM),NF-kB SEAP reporter activity,RAW-Dual [2]; agonist: LPS (TLR4) 0.1 ug/mL,1.07
same,NF-kB SEAP reporter activity,RAW-Dual [2]; [5],0.948
same,NF-kB SEAP reporter activity,RAW-Dual [2]; [6],1.15
same,NF-kB SEAP reporter activity,RAW-Dual [2]; [7],1.17
Nc1ccn(C2CSC(CO)O2)c(=O)n1 (centres undefined) (library stock concentration (final ~1000-fold dilution): 10 mM),NF-kB SEAP reporter activity,RAW-Dual [2]; agonist: LPS (TLR4) 0.1 ug/mL,0.862
same,NF-kB SEAP reporter activity,RAW-Dual [2]; [5],1.03
same,NF-kB SEAP reporter activity,RAW-Dual [2]; [6],0.999
same,NF-kB SEAP reporter activity,RAW-Dual [2]; [7],1.11
Nc1ccn(C2CSC(CO)O2)c(=O)n1 (centres undefined),NF-kB SEAP reporter activity,RAW-Dual [1]; [3],0.893
same,NF-kB SEAP reporter activity,RAW-Dual [1]; [4],1.04
COC1CCC(N2C(=O)CNc3ncc(-c4ccc(C(C)(C)O)nc4)nc32)CC1 (centres undefined),NF-kB SEAP reporter activity,RAW-Dual [1]; [3],0.711
same,NF-kB SEAP reporter activity,RAW-Dual [1]; [4],0.53
COC1CCC(N2C(=O)CNc3ncc(-c4ccc(C(C)(C)O)nc4)nc32)CC1 (centres undefined) (library stock concentration (final ~1000-fold dilution): 10 mM),NF-kB SEAP reporter activity,RAW-Dual [2]; agonist: LPS (TLR4) 0.1 ug/mL,0.463
same,NF-kB SEAP reporter activity,RAW-Dual [2]; [5],0.349
same,NF-kB SEAP reporter activity,RAW-Dual [2]; [6],0.719
same,NF-kB SEAP reporter activity,RAW-Dual [2]; [7],0.458
CC(NC(=O)C(=O)Nc1ccccc1C(C)(C)C)C(=O)NC(CC(=O)O)C(=O)COc1c(F)c(F)cc(F)c1F (centres undefined),NF-kB SEAP reporter activity,RAW-Dual [1]; [3],1.15
same,NF-kB SEAP reporter activity,RAW-Dual [1]; [4],0.848
CC(NC(=O)C(=O)Nc1ccccc1C(C)(C)C)C(=O)NC(CC(=O)O)C(=O)COc1c(F)c(F)cc(F)c1F (centres undefined) (library stock concentration (final ~1000-fold dilution): 10 mM),NF-kB SEAP reporter activity,RAW-Dual [2]; agonist: LPS (TLR4) 0.1 ug/mL,0.607
same,NF-kB SEAP reporter activity,RAW-Dual [2]; [5],1.25
same,NF-kB SEAP reporter activity,RAW-Dual [2]; [6],0.912
same,NF-kB SEAP reporter activity,RAW-Dual [2]; [7],1.17
CCOC(=O)Nc1cc(-c2ccc(C)c(NS(C)(=O)=O)c2)nn2c(C)nnc12 (library stock concentration (final ~1000-fold dilution): 10 mM),NF-kB SEAP reporter activity,RAW-Dual [2]; agonist: LPS (TLR4) 0.1 ug/mL,3.81
same,NF-kB SEAP reporter activity,RAW-Dual [2]; [5],1.93
same,NF-kB SEAP reporter activity,RAW-Dual [2]; [6],0.828
same,NF-kB SEAP reporter activity,RAW-Dual [2]; [7],1.44
CCOC(=O)Nc1cc(-c2ccc(C)c(NS(C)(=O)=O)c2)nn2c(C)nnc12,NF-kB SEAP reporter activity,RAW-Dual [1]; [3],1.43
same,NF-kB SEAP reporter activity,RAW-Dual [1]; [4],2.52
CCOC(=O)C1=CC(OC(CC)CC)C(NC(C)=O)C(N)C1 (centres undefined) (library stock concentration (final ~1000-fold dilution): 2 mM),NF-kB SEAP reporter activity,RAW-Dual [2]; agonist: LPS (TLR4) 0.1 ug/mL,1.17
same,NF-kB SEAP reporter activity,RAW-Dual [2]; [5],1.08
same,NF-kB SEAP reporter activity,RAW-Dual [2]; [6],1.16
same,NF-kB SEAP reporter activity,RAW-Dual [2]; [7],1.11
CCOC(=O)C1=CC(OC(CC)CC)C(NC(C)=O)C(N)C1 (centres undefined),NF-kB SEAP reporter activity,"RAW-Dual [1]; library stock concentration (final ~1000-fold dilution): 2 mM, agonist: Imiquimod (TLR7) […]",0.848
same,NF-kB SEAP reporter activity,"RAW-Dual [1]; library stock concentration (final ~1000-fold dilution): 2 mM, agonist: MPLA (TLR4) […]",1.03
N#Cc1cnc(Nc2cc(NCC3CNCCO3)c(C(F)(F)F)cn2)cn1 (centres undefined),NF-kB SEAP reporter activity,RAW-Dual [1]; [3],1.66
same,NF-kB SEAP reporter activity,RAW-Dual [1]; [4],0.936
N#Cc1cnc(Nc2cc(NCC3CNCCO3)c(C(F)(F)F)cn2)cn1 (centres undefined) (library stock concentration (final ~1000-fold dilution): 10 mM),NF-kB SEAP reporter activity,RAW-Dual [2]; agonist: LPS (TLR4) 0.1 ug/mL,1.37
same,NF-kB SEAP reporter activity,RAW-Dual [2]; [5],1.25
same,NF-kB SEAP reporter activity,RAW-Dual [2]; [6],1.34
same,NF-kB SEAP reporter activity,RAW-Dual [2]; [7],1.5
CS(=O)c1ccc(-c2nc(-c3ccc(F)cc3)c(-c3ccncc3)[nH]2)cc1 (centres undefined) (library stock concentration (final ~1000-fold dilution): 10 mM),NF-kB SEAP reporter activity,RAW-Dual [2]; agonist: LPS (TLR4) 0.1 ug/mL,2.27
same,NF-kB SEAP reporter activity,RAW-Dual [2]; [5],0.762
same,NF-kB SEAP reporter activity,RAW-Dual [2]; [6],0.716
same,NF-kB SEAP reporter activity,RAW-Dual [2]; [7],1.02
COc1ccc2cc(-c3[nH]c(-c4ccc(S(C)=O)cc4)nc3-c3ccncc3)ccc2c1 (centres undefined),NF-kB SEAP reporter activity,RAW-Dual [1]; [3],1.81
same,NF-kB SEAP reporter activity,RAW-Dual [1]; [4],2.57
CS(=O)c1ccc(-c2nc(-c3ccc(F)cc3)c(-c3ccncc3)[nH]2)cc1 (centres undefined),NF-kB SEAP reporter activity,RAW-Dual [1]; [3],1.52
same,NF-kB SEAP reporter activity,RAW-Dual [1]; [4],1.61
COc1ccc2cc(-c3[nH]c(-c4ccc(S(C)=O)cc4)nc3-c3ccncc3)ccc2c1 (centres undefined) (library stock concentration (final ~1000-fold dilution): 10 mM),NF-kB SEAP reporter activity,RAW-Dual [2]; agonist: LPS (TLR4) 0.1 ug/mL,3.42
same,NF-kB SEAP reporter activity,RAW-Dual [2]; [5],2.22
same,NF-kB SEAP reporter activity,RAW-Dual [2]; [6],1.74
same,NF-kB SEAP reporter activity,RAW-Dual [2]; [7],2.04
